Assay [1] has as its system NIH3T3. In words: Cytotoxic Profiling of Annotated Libraries Using Quantitative High-Throughput Screening (AID 1296008). The settings on record: Five cell lines viability, CellTiter-Glo ATP luminescence, 48-72 h; max response: hits give low values. An outline of the steps:
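Cytotoxicity was measured as CellTiter-Glo ATP luminescence, read after 10 min at room temperature. Compound treatment of the cells lasted 48 or 72 hr at 37 degrees Celsius in a qHTS format.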

For assay [2], the system named is CRL-7250. Put plainly: qHTS assay to identify novel small-molecules to repurpose for Merkel cell carcinoma treatment (AID 1296009). To be noted: MCC and control cell lines, CellTiter-Glo viability, 72 h; at 44.8 µM (top of the series) unless noted. The method, boiled down: (§1)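 After compound transfer in DMSO, plates were kept 72 hr at 37 degree celsius. Luminescent ATP signal from CellTiter-Glo served as viability measure, normalized against DMSO and no-cell controls.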

The test system of assay [3] is HEK293T. The description is as above. The settings on record: MCC and control cell lines, CellTiter-Glo viability, 72 h; at 44.8 µM (top of the series) unless noted. The method, boiled down:
as §1

Assay [4] concerns MCC-13. The description is as above. To be noted: MCC and control cell lines, CellTiter-Glo viability, 72 h; series mostly up to 46 µM. The method, boiled down:
as §1

Assay [5] has as its system MCC-26. The assay is described as above. The settings on record: MCC and control cell lines, CellTiter-Glo viability, 72 h; series mostly up to 46 µM. The method, boiled down: as §1
For assay [6], the system named is MKL-1. The description is as above. To be noted: MCC and control cell lines, CellTiter-Glo viability, 72 h; series mostly up to 46 µM. The method, boiled down:
as §1

The test system of assay [7] is MKL-2. Described as above. To be noted: MCC and control cell lines, CellTiter-Glo viability, 72 h; series mostly up to 46 µM. An outline of the steps:
as §1

Assay [8] relates to NIH3T3. The assay is described as above. To be noted: MCC and control cell lines, CellTiter-Glo viability, 72 h; at 44.8 µM (top of the series) unless noted. The method, boiled down:
as §1

The test system of assay [9] is UISO. The description is as above. To be noted: MCC and control cell lines, CellTiter-Glo viability, 72 h; series mostly up to 46 µM. An outline of the steps:
as §1

For assay [10], the system named is HACAT. The assay is described as above. The settings on record: MCC and control cell lines, CellTiter-Glo viability, 72 h; at 44.8 µM (top of the series) unless noted. An outline of the steps: as §1

Molecules are shown by their SMILES. “And” between values parts separate entries of the source, which are not always exact repeats. Identical values can stand only once. Results filed as inconclusive are left out. Some structures have more than one record in an assay (separate samples or runs), and their calls can disagree. Unmarked numbers belong to inactive results. The source made the active and inactive calls. Calls come from the whole dose curve; as a rule, active = well fitted inhibition curve with a large enough effect; inconclusive = small, poorly fitted or top-dose-only effect; inactive = flat fitted curve, though single readings scatter.
% is set by controls: 0 for no effect and ±100 for the full control effect; potency is the fitted concentration of half-maximal effect.
Note: nearly all actives have a fitted effect of over 60% in size.

For the molecule `CC1=C(C(=O)O)N2C(=O)[C@@H](N)[C@H]2SC1`, the molecule was called inactive in assay [1]. The outcome in [2], in assay [3] and in assay [8] was “inactive [at 17.4 µM]” in each case. The Potency result in assay [4], in [5], in assay [6], in [7] and in assay [9] was “inactive” in each case.
As to `Cc1ccccc1-n1c(Cn2cnc3c(N)ncnc32)nc2cccc(C)c2c1=O`, the Potency in [1] is 2.64 µM (active); in [5] it was 6.62 µM (active); in assay [9], 3.72 µM (active). Moreover, the max response in [1] is -1.65%. Also, the molecule was classed as inactive in [3].
Take `CC(O)CN1CCN(CC(=O)[O-])CCN(CC(=O)[O-])CCN(CC(=O)[O-])CC1.[Gd+3]` (centres undefined): the max response in [1] was -1.05%. Moreover, in [2], the molecule was classed as inactive. The Potency result in [4], in assay [5], in assay [6], in assay [7] and in [9] was “inactive” each time.
Consider `Oc1ccc2c3c1O[C@H]1c4[nH]c5c(c4C[C@@]4(O)[C@@H](C2)N(CC2CC2)CC[C@]314)C[C@@]1(O)[C@H]2Cc3ccc(O)c4c3[C@@]1(CCN2CC1CC1)[C@H]5O4`, for which the max response in assay [1] was -5.25%. Besides, the result in [2] and in assay [3] was inactive. In addition, the Potency entry in assay [4], in assay [5], in assay [6], in [7] and in assay [9] was “inactive” each time.
For the molecule `CC(=O)OCC1=C(C(=O)O)N2C(=O)[C@@H](N)[C@@H]2SC1`, the max response in [1] was -7.48%. The outcome in assay [2] was inactive. In addition, the Potency result in assay [4], in assay [5], in assay [6], in assay [7] and in assay [9] was “inactive” throughout.
For the molecule `S=C(NC1CCCCC1)N1CCC(c2cnc[nH]2)CC1`, the max response in assay [1] was -20.5%.
As for `CCc1c(C(=O)C(N)=O)c2c(OCC(=O)O)cccc2n1Cc1ccccc1`, the max response in assay [1] was -3.2%. In addition, the molecule was called inactive in assay [1] and in assay [8]. For the same molecule, the Potency entry in [4], in assay [5], in assay [6], in [7] and in assay [9] was “inactive” throughout.
For `O=C(Oc1ccc([N+](=O)[O-])cc1)N1CCN(Cc2cccc(Oc3ccccc3)c2)CC1`, in [1], the max response was 0.403%. In addition, the molecule was classed as inactive in [1] and in assay [8]. Besides, the Potency result in assay [4], in assay [5], in assay [6], in assay [7] and in assay [9] was “inactive” in each case.
Regarding `CC(=O)N(C)c1cccc(-c2ccnc3c(C(=O)c4cccs4)cnn23)c1`, the max response in [1] is -0.872% and 2.98%. Besides, the outcome in [2] and in assay [10] was inactive. Moreover, the Potency result in assay [4], in [5], in [6], in [7] and in [9] was “inactive” throughout.
On to `Cc1cc(O)ccc1Cl`, for which the result in [1], in [2] and in [8] was inactive. Also, the Potency entry in assay [4], in assay [5], in assay [6], in assay [7] and in [9] was “inactive” throughout.
As for `CC(C)[C@]12O[C@H]1[C@@H]1O[C@]13[C@]1(O[C@H]1C[C@H]1C4=C(CC[C@@]13C)C(=O)OC4)[C@@H]2O`, the Potency in assay [1] was 0.092 µM (active).
Regarding `O=c1[nH]c2ccccc2n1C1CCN(Cc2ccc(-c3[nH]c4cc5ncnc5cc4nc3-c3ccccc3)cc2)CC1`, in assay [1], the max response is -3.31%. Besides, the molecule was called inactive in [2]. The Potency result in [4], in assay [5], in [6], in assay [7] and in [9] was “inactive” in each case.
`CC(C)(C)C(O)C(Oc1ccc(Cl)cc1)n1cncn1` (centres undefined): the max response in [1] is 3.17%. The outcome in [2] is “inactive [at 92 µM]”. Moreover, the Potency entry in [4] and in assay [5] was “inactive” throughout.
Take `O=C(O)C(Cl)Cl`: in [1], the max response was -3.68%. For the same molecule, the outcome in [2], in assay [10] and in assay [3] was inactive. The Potency result in [4], in [5], in [6], in assay [7] and in assay [9] was “inactive” in each case.
On to `O=[N+]([O-])c1ccc([As](=O)(O)O)cc1`, for which the outcome in assay [1], in assay [2], in assay [10], in [3] and in assay [8] was inactive. Also, the Potency entry in [4], in assay [5], in assay [6] and in assay [9] was “inactive” throughout. Moreover, in assay [7], the Potency was 8.41 µM (active).
`CC1=NN=C(c2ccc(N)cc2)c2cc3c(cc2C1)OCO3`: the result in [1], in assay [2] and in assay [8] was inactive. Moreover, the Potency entry in assay [4], in assay [5], in [6], in assay [7] and in assay [9] was “inactive” in each case.
With `CC(C)N(CCNC(=O)CN1CCCC1=O)C(C)C`, in assay [1], the max response was 2.3%. Moreover, the molecule was called inactive in assay [1] and in assay [8]. Further, the Potency result in assay [4], in assay [5], in assay [6], in assay [7] and in assay [9] was “inactive” each time.
Take `O=C(N[C@H]1CN2CCC1CC2)c1ccc(Cl)cc1`: the max response in assay [1] was -6.97%. The molecule was classed as inactive in assay [1], in assay [2], in [10], in [3] and in assay [8]. Further, the Potency result in assay [4], in assay [5], in assay [6], in assay [7] and in assay [9] was “inactive” in each case.
For the molecule `O=C1C(I)=CC(=C(c2cc(I)c(O)c(I)c2)c2ccccc2C(=O)O)C=C1I`, the outcome in assay [1], in assay [2], in [10] and in assay [8] was inactive. The Potency result in assay [5], in assay [6], in assay [7] and in assay [9] was “inactive” throughout.
In the case of `O=C(Nc1ccncc1)C(=O)c1cn(Cc2ccc(Cl)cc2)c2ccccc12`, the Potency in assay [1] was 0.0526 µM (active).
For `COc1cccc2c1[C@]13CCN(CC4CC4)[C@H](C2)[C@]1(OC)CCC(=O)C3`, the max response in [1] is 3.8%. Further, the result in assay [2], in assay [10] and in assay [3] was inactive. Also, the Potency entry in [4], in assay [5], in assay [6], in assay [7] and in [9] was “inactive” each time.
`CC(=O)Nc1ccc(OC[C@](C)(O)C(=O)Nc2ccc([N+](=O)[O-])c(C(F)(F)F)c2)cc1`: the max response in assay [1] is 2.34%. For the same molecule, the call in assay [1], in assay [3] and in assay [8] was inactive. In addition, the Potency entry in assay [4], in assay [5], in [6], in assay [7] and in [9] was “inactive” in each case.

Source of the values: PubChem BioAssay (NCATS).
